# Screening data as filed in PubChem.
# AMA1 RON2 block: disrupts binding of P. falciparum AMA1 to RON2; AlphaScreen AMA1-biotinylated RON2 peptide binding; hit rate 0.2% among 360,000; Potency, µM (titrated, usually from 58.2 µM), actives largely listed as inhibitors; AID 720542; also: nearly all actives have a fitted effect of over 45% in size
#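 AMA1 (3D7) with his tag at 25 nM final met compounds first, then biotinylated RON2 peptide at 25 nM; detection used donor plus acceptor beads, 10 µg/mL apiece, read by AlphaScreen after 30 min at room temperature.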
# Pf growth 96h: inhibits malaria parasite growth, 96 h; P. falciparum luciferase reporter growth, 96 h; Potency, µM (highest dose often 28.7 µM), usual class: inhibitors; hit rate 6.9% among 320,000; AID 504834
#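 Two-generation exposure (96 h) targets delayed-death phenotype. Reporter parasites carrying integrated firefly luciferase, in red cells at 2% hematocrit and 0.05% parasitemia final, kept at 37 C, 5% CO2; luminescence loss indicates inhibition.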
# SARS PLpro yeast: blocks SARS-CoV papain-like protease in a yeast assay; Potency, µM (titrated, usually from 32.9 µM), most hits filed as activators; AID 485353; S. cerevisiae expressing SARS-CoV PLpro, growth rescue; hit rate 0.19% among 330,000; calls by dose curve; also: nearly all actives have a fitted effect of over 55% in size
# Pf growth 48h: inhibits P. falciparum growth in the first generation, 48 h; P. falciparum luciferase growth in erythrocytes, 48 h; Potency, µM (top dose mostly 28.7 µM), actives largely listed as inhibitors; hit rate 5.9% among 310,000
#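 Here the parasites carry a stable luciferase gene and grow inside erythrocytes in Albumax-based RPMI medium with compound for one erythrocytic cycle. Activity is scored as loss of luminescent signal.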
# A number is an active result; . = inactive; ? = inconclusive; / = no result shown; [ ] = another dose, or the depositor's remark. Shown are actives, neighbours in structure and some others; about 9.4% of the full set was active somewhere. Unless noted, calls follow the shape of the dose curve; as a rule, active = well fitted curve in the direction sought with a large enough effect; inconclusive = small, poorly fitted or top-dose-only effect, or another doubt; inactive = no such curve, though single readings can be large; an effect the other way counts as inactive or inconclusive.
SMILES,AMA1 RON2 block,Pf growth 96h,SARS PLpro yeast,Pf growth 48h
CN(C)C(=O)/C(=C/c1cn(-c2ccccc2)nc1-c1cccc([N+](=O)[O-])c1)NC(=O)c1ccccc1,.,.,.,.
Cc1ccc(C(=O)Cc2nc3ccccc3[nH]2)cc1,.,?,.,0.37µM
CCOC(=O)C1=C(CSc2nc3c(cc2C#N)CN(C)CC3)OC(N)=C(C#N)C1c1ccccc1 (centres undefined),.,.[5.75 µM],.,?
N=C(N)SCc1ncccc1O,.,.,.,.
CN(C)C1=NC[C@H](Cc2ccccc2)N1CCCCc1ccccc1,.,?,.,13µM
CC(NC(=O)c1ccc(-c2ccccc2)cc1)C(c1ccccc1)N1CCOCC1 (centres undefined),.,10µM,.,7.4µM
COc1ccccc1NS(=O)(=O)c1cc(N)ccc1N1CCCCC1,.,.,.,15µM
Cc1nc2nc(SCC(=O)c3cccc([N+](=O)[O-])c3)[nH]c2cc1Br,.,12µM,.,?
Cc1ccc(C(=O)C(NC(=O)c2ccco2)N2CCOCC2)cc1 (centres undefined),.,.,.,.
Cn1c(SCC(=O)NCc2ccc3c(c2)OCO3)ncc(C(=O)Nc2ccc(F)cc2)c1=O,.,.,.,.
Cc1cc(C)cc(NC(=O)C(OC(=O)Cn2cnc3c2c(=O)n(C)c(=O)n3C)c2ccccc2)c1 (centres undefined),.,.,.,.
COc1ccc(NC(=S)NC(C)C(c2ccccc2)N2CCOCC2)cc1 (centres undefined),.,15µM,.,?
CC(C)C[C@H]1CN=C(N(C)C)N1CC(C)C,.,/,.,/
CCOc1ccc(/C=N/NC(=O)Cc2ccccc2)cc1CN1CC2CC(C1)c1cccc(=O)n1C2 (centres undefined),.,.,.,6.6µM
COc1ccccc1-n1ccn(CC(=O)Nc2ccc(C)cc2Cl)c(=O)c1=O,.,.,.,.
O=C(NC(=O)c1cccc(F)c1)Nc1nc(-c2ccc(F)cc2)cc(C(F)(F)F)n1,.,.,.,?
CCNc1nc(Oc2ccc(C(=O)OC)cc2)nc(SC)n1,?,?,.,?
O=C(Nc1ccccc1)NC1CCS(=O)(=O)C1 (centres undefined),.,9.3µM,.,.
CCN(CC)c1ccc(C(=C2C=CC(=[N+](CC)CC)C=C2)c2ccccc2)cc1,11µM,/,/,/
Cc1ccc(-c2nnn(CC(=O)N(Cc3cccs3)C(C(=O)NC(C)(C)C)c3ccc(C)o3)n2)o1 (centres undefined),.,/,?,.
CC(C)(C)NC(=O)C(c1c[nH]c2ccccc12)N(C(=O)Cn1nnc(-c2ccc(F)cc2)n1)c1cccc(O)c1 (centres undefined),.,?,.,2.6µM
Nc1ccc(N2CCCCC2)c(S(=O)(=O)Nc2ccccc2Cl)c1,.,.,.,.
CCCCCCCN1C(N(C)C)=NC[C@@H]1Cc1ccccc1,.,?,.,4.7µM
CCN(CC)c1ccc(C(=C2C=CC(=[N+](CC)CC)C=C2)c2ccc(N(CC)CC)cc2)cc1,2.2µM,/,/,/
O=c1cccc2n1CC1CC2CN(Cc2cccc(Cl)c2Cl)C1 (centres undefined),.,/,.,4.7µM
SMILES,AMA1 RON2 block,Pf growth 96h,SARS PLpro yeast,Pf growth 48h
O=C(CSc1nc2ncc(Br)cc2[nH]1)c1cccc([N+](=O)[O-])c1,.,.,.,.
CCn1c(NC(=O)C2CCCCC2)nc2ccccc21,.,.,.,10µM
CN(C)C1=NC[C@H](Cc2ccccc2)N1CC1CCCCC1,.,?,.,?
Cc1ccc2[nH]c3c(c2c1)CN(C(=O)CN1c2ccc(F)cc2CCC1C)CC3 (centres undefined),.,13µM,.,12µM
CNCC(O)c1ccc(OC(=O)C(C)(C)C)c(OC(=O)C(C)(C)C)c1 (centres undefined),.,?,/,?
CC1CCCCN1C(=O)c1ccc(OC2CCN(S(=O)(=O)N(C)C)CC2)cc1 (centres undefined),.,.,.,.
O=C(N/N=C/c1ccc([N+](=O)[O-])o1)c1ccc(O)cc1,.,1µM,.,1.7µM
COCCCNc1nnc(Cc2ccc(Cl)cc2)c(=O)[nH]1,.,?,.,/
COc1ccc(S(=O)(=O)N2N=C(c3cccc(NS(C)(=O)=O)c3)CC2c2ccco2)cc1 (centres undefined),.,13µM,.,.
CN(C)C1=NC[C@H](Cc2ccccc2)N1CC1CCCC1,.,?,.,?
COc1ccc(C(=O)NCCCCCC(=O)O)cc1OC,.,/,/,.
Cc1cc(C)c(S(=O)(=O)/N=C2/C=C(SCC(=O)O)C(=O)c3ccccc32)cc1C,.,.,.,12µM
O=C(NC(=S)NC1CCS(=O)(=O)C1)c1ccccc1 (centres undefined),.,?,.,.
COc1cc(NC(=S)NCc2cccnc2)c(OC)cc1Cl,.,12µM,.,.
O=C(N/N=C\c1ccc([N+](=O)[O-])o1)c1cncc(Br)c1,.,?,.,?
CCN(CC)S(=O)(=O)c1cccc(C(=O)N/N=C/c2ccc([N+](=O)[O-])o2)c1,.,4.1µM,.,?
O=C(OCCCN1C(=O)c2ccccc2C1=O)c1ccco1,.,/,.,.
S=C(Nc1cccnc1)N1CCc2ccccc21,.,5.2µM,.,.
Cc1ccc(-c2nnn(Cc3nc(N)nc(N4CCOCC4)n3)n2)cc1,.,?,.,.
CCOC(=O)c1ccc(Oc2nc(NC)nc(SC)n2)cc1,.,/,.,3.7µM
CCOC(=O)Cc1nc2ccccc2[nH]1,.,12µM,.,.
COc1ccccc1NC(=S)NCc1cccnc1,.[11.6 µM],?,.,.
O=C(NC(C(=O)c1ccccc1)N1CCOCC1)c1cccs1 (centres undefined),.,12µM,.,.
Cc1cccc(CSc2nc3c(cc2C#N)CN(C)CC3)c1,.,7.4µM,.,10µM
COc1ccc2[nH]cc(C(=O)CN3CC(C)CC(C)C3)c2c1 (centres undefined),.,.,.,.
SMILES,AMA1 RON2 block,Pf growth 96h,SARS PLpro yeast,Pf growth 48h
COc1cc(NC(=S)Nc2cccc(Cl)c2Cl)c(OC)cc1Cl,.,2.9µM,.,?
O=C(NCc1ccc(C(F)(F)F)cc1)C1CC(c2c(Cl)cccc2Cl)=NO1 (centres undefined),.,.,.,?
COc1cccc(N(C(=O)Cn2nnc(-c3ccc(C)o3)n2)C(C(=O)NC(C)(C)C)c2cccs2)c1 (centres undefined),.,.,.,13µM
CC(C)(C)NC(=O)C(c1ccco1)N(C(=O)Cn1nnc(-c2ccc(F)cc2)n1)c1cccc(F)c1 (centres undefined),.,.[5.75 µM],.,?
O=C(NCCCc1nc2ccccc2[nH]1)c1ccc(F)cc1,.,10µM,.,.
C=CCn1c(Sc2nc(C)cs2)nc2c1c(=O)[nH]c(=O)n2C,.,.,.,.
O=C(CN1C(=O)c2ccccc2C1=O)NC1CCS(=O)(=O)C1 (centres undefined),.,/,/,/
Cc1ccc(-c2cc(C(F)(F)F)nc(SCC(=O)c3cccc([N+](=O)[O-])c3)n2)cc1,.,13µM,.,?
O=S1(=O)NC(=NCc2ccccc2)c2ccccc21,.,/,.,.
